# Screen size: about 150,000 compounds; about 540 (0.36%) showed an effect of 50% or more. The full list was thinned out, with strong results kept by preference.
# Test system: Plasmodium falciparum
# Assay: Primary screen in NF54 nanoGlo assay, in single point, at 2uM, 72h; a lower Z score goes with more inhibition
# Type: functional, Erythrocyte
# Settings: timepoint 72 hour
Compound,% Inhibition [%],Z score
NC(=O)c1ccccc1NC(=O)C1CCN(c2cc(C3CC3)ncn2)CC1,57,-10.93
COC(=O)Nc1nc(-c2ccccc2)c(-c2nc3ccccc3c(=O)n2-c2ccc(OC)cc2)s1,51,-6.56
O=C(CNC(=O)c1cnccn1)NCCc1c[nH]c2ccc(F)cc12,-5,0.67
O=C(C[n+]1nc(-c2n[n+](CC(=O)c3ccccc3)c3n2CCCCC3)n2c1CCCCC2)c1ccccc1,6,-1.08
COc1ccccc1-c1cc2nc(C)cc(N3CCN(Cc4ccccc4)CC3)n2n1,-10,1.85
O=c1c2cc(F)ccc2c(Br)cn1CC1(CO)COC1,20,-2.48
O=c1nc2n(nc1-c1ccccc1)C1(CCC1)Nc1ccccc1-2,54,-13.48
CC(NC(CC1CCC1)c1ccccc1)c1cn(C)nn1 (centres undefined),6,-0.82
CCCN1CCN(C(=O)c2ccnc(N3CCN[C@H](c4ccccc4)C3)c2)CC1,-13,1.36
CCC(C)(C)NC(=O)Cn1c(C)ccc(NS(=O)(=O)c2ccc(C)cc2)c1=O,-4,0.69
COc1cc(C)c2[nH]c3c(c(=O)c2c1)CN(CC(=O)Nc1ccc(F)c(C)c1)CC3,43,-1.61
Cc1nc(N2CCCC2)nc(C)c1NC(=O)c1cccc(F)c1,-5,0.84
CCC(CC)C(=O)Nc1cc(C2CC2)nn1-c1nc(-c2ccccc2)cc(=O)[nH]1,69,-9.47
Nc1cc(-c2cc(O)cc(CC[C@H]3CCCCN3)c2)ccn1,9,-1.53
Nc1c(-c2nc3ccccc3[nH]2)c2nc3ccccc3nc2n1Cc1ccccc1F,78,-5.76
Cc1ccccc1Cn1cnc2c1c(=O)n(C1CCCC1)c(=O)n2-c1ccccc1,-7,0.85
O=C(c1cccc(C(F)(F)F)c1)N1CCC(n2cnnc2C2CC2)CC1,2,-0.34
C=CCn1ncc(-c2cn([C@@H](CC)c3cc(C)ccn3)nn2)c1C,10,-1.39
Cc1cc(C)cc(-c2cc3nc(C)cc(N4CCC(C(=O)Nc5ccc(C)c(Cl)c5)CC4)n3n2)c1,36,1.15

Compound,% Inhibition [%],Z score
Cc1cnc([C@H](C)N2CCC(S(=O)(=O)N3CCCC3)CC2)o1,-14,2.67
O=C(Nc1cnccc1CO)c1csc(C2CCCCC2)c1,0,0.04
Cc1ccc(S(=O)(=O)N2CCC([C@H](NC(=O)c3ccccc3)C(=O)N3CCCC3)CC2)cc1,-14,1.34
Cc1nc(N)nc(C(F)(F)F)c1Br,-1,0.16
COc1cc(C(=O)Nc2ccc3sc(NC(=O)c4cc(OC)c(OC)c(OC)c4)nc3n2)cc(OC)c1OC,101,-16.35
Oc1ccccc1CNc1cccc2c[nH]nc12,-4,0.68
COc1cc(C(=O)NCC2(C)CCCCCC2)on1,-5,0.52
Cc1ccc(NC(=O)c2c(C)nc3sc(C(=O)NCc4ccccc4)c(N)c3c2-c2ccccc2Cl)c(C)c1,90,-8.85
CC1CC(N2CCCC(n3cnc4ccccc43)C2)CN1C (centres undefined),-5,0.43
c1ccc(-c2nc(NC3CCCC3)c3oc(-c4ccccc4)nc3n2)cc1,-7,0.89
COC(=O)[C@H](CN)Oc1ccc(F)cc1,2,-0.27
COC[C@@H]1[C@H](C(=O)Nc2cc(OC)ccc2OC)CCC(=O)N1C,-12,1.42
COc1cccc2c1Oc1c(c(=O)n(-c3ccccc3)n1CC(=O)Nc1cccc(F)c1)C2,-19,1.9
Cc1oc(-c2ccc(C(=O)NCCN(C)C)cc2)nc1CN1CCc2ccccc21,-14,1.84
CC1CCN(C(=O)[C@H]2CCc3ncc(-c4ccc(F)cc4)n3C2)CC1,-7,1.27
CC(C)(C)C1CCC(O)(CNC(=O)NC2CCC(O)CC2)CC1 (centres undefined),0,-0.1
COc1ccc(NC(=O)c2ccc3nn(CC(=O)Nc4ccc(F)cc4)c(=O)n3c2)cc1,-26,2.29
C[C@H]1Cc2ccccc2N1C(=O)Cn1cc(-c2ccn(C)n2)nn1,6,-0.77
O=C(Nc1c(S(=O)(=O)c2ccccc2)c2nc3ccccc3nc2n1CCc1ccccc1)c1ccc(Cl)cc1,101,-8.88

Compound,% Inhibition [%],Z score
CC(C)COC(=O)c1nc2ccccc2nc1Nc1ccc2c(c1)OCCO2,8,-0.98
CC(=O)Nc1ccc(C)cc1S(=O)(=O)N1CC=C(c2c(C)n(Cc3ccccc3C)c3ccccc23)CC1,92,-8.31
Cc1nccn1CCNC(=O)c1cc2cccc(Cl)c2n1C,-16,1.43
CN(CCNC(=O)CCc1cn(-c2ccccc2)nc1-c1ccc2c(c1)OCO2)C1CCCCC1,63,-8.26
COc1ccc(CC(=O)N2CC3(C[C@H](N4CCCCC4)CO3)C2)cc1,-5,0.75
CCN1CCN(c2c(CN(C(=O)NC3CCCCC3)C(C)C)c(C)nn2-c2cccc(F)c2)CC1,-10,1.04
COC[C@H]1CCN(c2nc(-c3ccccn3)nc3c2CCNCC3)C1,-2,0.41
CC1(C)CC(C)(C)c2ccccc2CN1,3,-0.41
CCC1=Nc2ccccc2N=C(NC(=O)c2ccc(F)cc2)[C@H]1c1ccc(OC)c(OC)c1,-11,1.75
CCOC(=O)c1nc(NCC2CCN(Cc3ccccc3F)CC2)c2ccccc2n1,-6,1.09
COC(=O)c1cn(Cc2cccnc2)cc2c(O)nnc1-2,0,-0.02
CCC(C)(CC)[C@@](O)(C#CC[N+]1(Cc2ccccc2)CCCCC1)c1ccccc1,38,-1.99
Cc1noc(C)c1N(C)C(=O)Nc1cccnc1,-2,0.36
Cc1nc(O)cc(CN2CCCCC2)n1,-11,1.95
Cc1nc2ccc(NC(=O)C3C4C=CC(C4)C3C(=O)O)cc2s1 (centres undefined),7,-1.15
Cc1ccc(-c2cc(C(=O)N(Cc3cccs3)[C@H]3CCS(=O)(=O)C3)no2)cc1F,-11,2.15
Cc1cncc(C(=O)NC[C@@H](CO)Cc2ccc(Cl)cc2)c1,-7,0.93
CN1CCC(Oc2nc3ccc(F)cc3o2)CC1,-11,1.44
O=C(c1n[nH]c2c1CCCCCC2)N1CCC(c2nc(C3CCOCC3)no2)CC1,-3,0.4
